Reference: PubChem BioAssay (NCATS)
Results filed as inconclusive are left out. Activity calls are given as the source filed them. Calls follow the shape of the dose curve; as a rule, active = well fitted curve in the direction sought with a large enough effect; inconclusive = small, poorly fitted or top-dose-only effect, or another doubt; inactive = no such curve, though single readings can be large; an effect the other way counts as inactive or inconclusive.

Columns and labels:
KB-3-1 = experiment: Cytotoxic Profiling of Annotated Libraries Using Quantitative High-Throughput Screening (AID 1296008); conditions: Five cell lines viability, CellTiter-Glo ATP luminescence, 48-72 h; max response: stronger effect = lower value; also: nearly all actives have a fitted effect of over 60% in size; also: potency is read from the fitted curve at half-maximal effect; as to max response: % is scaled to controls: 0 for no effect and ±100 for the full control effect
Outline: (§1)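 Compounds were pin-transferred onto cells and incubated 48 or 72 hr at 37 degree Celsius, 95% humidity. CellTiter-Glo was added, plates sat 10 min at room temperature, then ATP-coupled luminescence was imaged as the viability read-out.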

NIH3T3 = experiment: as above; conditions: Five cell lines viability, CellTiter-Glo ATP luminescence, 48-72 h; max response: stronger effect = lower value
Outline: as §1

C33A = experiment: Primary qHTS to identify gynecologic anti-cancer compounds using libraries of approved drugs and bioactive compounds (AID 1345084); conditions: Gynecologic cancer cell panel viability, ATPlite luminescence, 48 h; series mostly up to 57.5 µM; also: nearly all actives have a fitted effect of over 55% in size; also: potency is read from the fitted curve at half-maximal effect
Outline: (§2)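 In this quantitative HTS, cell killing is estimated from loss of ATP-dependent luciferase light. Cells see five compound concentrations over a 48 h exposure.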

CASKI = experiment: as above; conditions: Gynecologic cancer cell panel viability, ATPlite luminescence, 48 h; series mostly up to 57.5 µM
Outline: as §2

Es-2 = experiment: as above; conditions: Gynecologic cancer cell panel viability, ATPlite luminescence, 48 h; series mostly up to 57.5 µM
Outline: as §2

HeLa = experiment: as above; conditions: Gynecologic cancer cell panel viability, ATPlite luminescence, 48 h; series mostly up to 57.5 µM
Outline: as §2

Hek293T [1] = experiment: as above; conditions: Gynecologic cancer cell panel viability, ATPlite luminescence, 48 h, control line for the selectivity index; series mostly up to 57.5 µM
Outline: as §2

CAOV3 = experiment: as above; conditions: Gynecologic cancer cell panel viability, ATPlite luminescence, 48 h; series mostly up to 57.5 µM
Outline: as §2

JEG-3 = experiment: as above; conditions: Gynecologic cancer cell panel viability, ATPlite luminescence, 48 h; series mostly up to 57.5 µM
Outline: as §2

OV90 = experiment: as above; conditions: Gynecologic cancer cell panel viability, ATPlite luminescence, 48 h; series mostly up to 57.5 µM
Outline: as §2

HEK293T [2] = experiment: qHTS assay to identify novel small-molecules to repurpose for Merkel cell carcinoma treatment (AID 1296009); conditions: MCC and control cell lines, CellTiter-Glo viability, 72 h; at 44.8 µM (top of the series) unless noted; also: nearly all actives have a fitted effect of over 60% in size
Outline: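 qHTS format: cells treated with library compounds in DMSO across 8 (NPC) or 11 (MIPE) concentrations. Readout after 72 hr at 37 degree celsius was CellTiter-Glo luminescence.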

Cc1ccc([N+](=O)[O-])cc1S(=O)(=O)N(C)/N=C/c1cnc2ccc(Br)cn12
active: Potency (KB-3-1) 146 nM | Potency (NIH3T3) 461 nM | Potency (C33A) 316 nM | Potency (CASKI) 316 nM | Potency (Es-2) 398 nM | Potency (HeLa) 316 nM | Potency (Hek293T [1]) 316 nM

CC1=C(C(=O)O[C@@H]2O[C@H](COC3OCC(O)C(O)C3O)[C@@H](O)[C@H](O)[C@H]2O)C(C)(C)CCC1 (some centres undefined)
inactive: max response (KB-3-1) -5.04% | max response (NIH3T3) -7.14% | Potency (CAOV3) | Potency (CASKI) | Potency (Es-2) | Potency (HeLa) | Potency (Hek293T [1]) | Potency (JEG-3) | Potency (OV90)

COc1ccc(-c2ccc3c(N4CCOCC4)nc(N4CC(C)OC(C)C4)nc3n2)cc1CO (centres undefined)
active: Potency (KB-3-1) 1640 nM | Potency (NIH3T3) 1840 nM | Potency (CASKI) 1120 nM | Potency (Hek293T [1]) 1580 nM | Potency (OV90) 2820 nM
inactive: Potency (JEG-3)

Cc1cccc(/C=N/Nc2cc(N3CCOCC3)n3nc(-c4ccncc4)cc3n2)c1
inactive: max response (KB-3-1) -17.8%
active: Potency (NIH3T3) 651 nM | Potency (CAOV3) 8910 nM | Potency (OV90) 2000 nM

CCNC(=O)Nc1ccc(-c2nc3c(c(N4CCOC[C@@H]4C)n2)CCN(c2ncccn2)C3)cc1
inactive: Potency (JEG-3)
active: Potency (KB-3-1) 291 nM | Potency (NIH3T3) 1030 nM | Potency (Hek293T [1]) 1000 nM | Potency (OV90) 1260 nM

CO[C@@H](C)Cn1c(=O)n(C)c2cnc3ccc(-c4cncc(C(C)(C)O)c4)cc3c21
active: Potency (KB-3-1) 651 nM | Potency (NIH3T3) 326 nM | Potency (CASKI) 5010 nM | Potency (HeLa) 6310 nM | Potency (Hek293T [1]) 562 nM | Potency (JEG-3) 31600 nM

COc1ccc(Oc2cc(C)c(-c3csc(NC(=O)c4ccncc4)n3)c(C)c2)cc1
active: Potency (KB-3-1) 146 nM | Potency (CASKI) 891 nM
inactive: Potency (C33A) | Potency (CAOV3)

CC1(C)CCCC2(C)C(C(=O)O)=CCC12 (centres undefined)
inactive: max response (KB-3-1) -0.0594% | Potency (C33A) | Potency (CAOV3) | Potency (CASKI) | Potency (Es-2) | Potency (HeLa) | Potency (Hek293T [1]) | Potency (JEG-3) | Potency (OV90)

CC(C)(C)c1cc(Br)cc([C@H](CC(=O)O)NC(=O)CNC(=O)c2cc(O)cc(NC3=NCC(O)CN3)c2)c1 (some centres undefined)
inactive: max response (KB-3-1) 3.01% | Potency (C33A) | Potency (CAOV3) | Potency (CASKI) | Potency (Es-2) | Potency (HeLa) | Potency (Hek293T [1]) | Potency (JEG-3) | Potency (OV90)

CCOc1cc(N2CCC(O)CC2)ccc1Nc1ncc2c(n1)N(C1CCCC1)CCC(=O)N2C
active: Potency (KB-3-1) 7310 nM | Potency (NIH3T3) 4110 nM
inactive: Potency (C33A) | Potency (JEG-3)

CNC(=O)c1cccc(-c2ccc3c(N4CCOC[C@@H]4C)nc(N4CCOC[C@@H]4C)nc3n2)c1
active: Potency (KB-3-1) 326 nM | Potency (NIH3T3) 1300 nM | Potency (Hek293T [1]) 1410 nM | Potency (OV90) 1260 nM
inactive: Potency (JEG-3)

Cn1cc(S(=O)(=O)c2ccc(Cl)cc2)c2cccc(N3CCNCC3)c21
active: Potency (KB-3-1) 20600 nM | Potency (NIH3T3) 18400 nM
inactive: Potency (HeLa)

Cc1nc(Nc2n[nH]c3c2CN(C(=O)NC(CN(C)C)c2ccccc2)C3(C)C)c2sccc2n1 (centres undefined)
active: Potency (KB-3-1) 1840 nM | Potency (NIH3T3) 8200 nM | Potency (CAOV3) 1410 nM | Potency (CASKI) 3980 nM | Potency (Es-2) 7940 nM | Potency (HeLa) 10000 nM | Potency (Hek293T [1]) 7940 nM | Potency (OV90) 3160 nM

C[C@@]1(O)[C@H](O)[C@@H](CO)O[C@H]1n1ccc(N)nc1=O
inactive: outcome (KB-3-1) | outcome (HEK293T [2]) | Potency (C33A) | Potency (CAOV3) | Potency (CASKI) | Potency (Es-2) | Potency (HeLa) | Potency (Hek293T [1]) | Potency (JEG-3) | Potency (OV90)

CO[C@H]1/C=C/[C@@](C)(O)/C=C/C(=O)O[C@H](C)[C@@H](C)CC/C=C/1C
active: Potency (NIH3T3) 3210 nM | Potency (CASKI) 11200 nM
inactive: max response (KB-3-1) -8.74%

O=S(=O)(NCC1CC1)c1ccc(Nc2nccc(N3CCCc4cc(O)ccc43)n2)cc1
inactive: Potency (OV90)
active: Potency (KB-3-1) 14600 nM | Potency (NIH3T3) 5800 nM | Potency (C33A) 31600 nM

COc1cc(C2c3cc4c(c(O)c3CC(CO)C2C(=O)O)OCO4)cc(OC)c1O (centres undefined)
active: Potency (KB-3-1) 2000 nM | Potency (NIH3T3) 2820 nM | Potency (Es-2) 3550 nM | Potency (Hek293T [1]) 3980 nM

NC(=O)Nc1cc(-c2cccc(F)c2)sc1C(=O)NC1CCCNC1 (centres undefined)
active: Potency (KB-3-1) 580 nM | Potency (NIH3T3) 517 nM | Potency (Hek293T [1]) 447 nM | Potency (OV90) 5620 nM

Cc1c(C(=O)Nc2ccc(N3CC(C)OC(C)C3)nc2)cccc1-c1ccc(OC(F)(F)F)cc1 (centres undefined)
inactive: max response (KB-3-1) -28.5% | Potency (C33A) | Potency (CAOV3) | Potency (CASKI) | Potency (Es-2) | Potency (HeLa) | Potency (Hek293T [1]) | Potency (JEG-3) | Potency (OV90)

Cc1cc(O)c(-c2ccc([C@@H](C)CN(C)C)cc2)c2c1[nH]c(=O)c1sccc12
active: Potency (KB-3-1) 46.1 nM | Potency (NIH3T3) 231 nM | Potency (CASKI) 251 nM | Potency (Es-2) 282 nM | Potency (HeLa) 447 nM | Potency (Hek293T [1]) 158 nM
